The source made the active and inactive calls. Unless noted, the rule behind the calls is not given here.
Tests used:
[1] = test system: Wnt5a (protein binding on small-molecule microarray); assay: small molecules binding Wnt5a protein – biophysical, small-molecule microarray, 635/667 nm fluorescence, primary screen (AID 1142); details: 635 nm fluorescence, higher = more signal;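 note: fluorescence read at 667 nm with signal to noise per printed feature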
[2] = ATP-based viability of Huh7 replicon cells – cell-based, CellTiter-Glo luminescence, basal, 48 h, cytotoxicity control for HCV replication inhibitor project, primary screen (AID 1143); details: higher = more signal, called active from +8 up or from −8 down;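 note: Huh7 hepatoma cells carrying a hepatitis C replication reporter with no stimulus; test concentration not given here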
[3] = Pseudomonas biofilm growth suppression – PAO1 strain, BacTiter-Glo luminescence, LB-PBS, primary screen (AID 1144); details: P. aeruginosa PAO1 biofilm, 12 h, higher = more signal
[4] = basal CRE-LacZ reporter activity in PC12 – cell-based, unstimulated, primary screen (AID 1145); details: no forskolin, luminescence, 4.5 h, higher = more signal, called active from +8 up or from −8 down
[5] = forskolin-driven CRE-LacZ activity in PC12 – cell-based, CRE-LacZ reporter, forskolin-stimulated, primary screen (AID 1146); details: luminescence, 4.5 h, higher = more signal, called active from +8 up or from −8 down;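 note: PC12 cells with 6xCRE LacZ reporter stimulated by forskolin 10 µM; beta-galactosidase reporter signal reflecting CREB driven transcription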
[6] = biological target: Streptavidin (Streptomyces avidinii) (UniProt P22629); assay: compounds binding control protein streptavidin – biophysical, small-molecule microarray, 635/667 nm fluorescence, artefact control for SMM compound annotation, primary screen (AID 1147); details: higher = more signal;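 note: signal reflects streptavidin binding to arrayed compounds as a control protein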
Sequence of Streptavidin (Streptomyces avidinii) (P22629 whole entry, looked up): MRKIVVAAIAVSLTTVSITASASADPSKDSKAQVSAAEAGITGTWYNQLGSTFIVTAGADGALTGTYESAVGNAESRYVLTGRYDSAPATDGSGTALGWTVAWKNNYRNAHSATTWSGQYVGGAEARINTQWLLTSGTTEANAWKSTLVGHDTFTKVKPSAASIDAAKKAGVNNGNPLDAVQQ

[7] = probe aInhba binding on compound microarray – biochemical, small-molecule microarray, 635/667 nm fluorescence, primary screen (AID 1148); details: higher = more signal;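 note: score merges 667nm spot fluorescence with signal-to-noise for antibody binding to printed compounds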
Torsin-1A (Homo sapiens) [8] = biological target: Torsin-1A (Homo sapiens) (UniProt O14656); assay: TOR1A wild-type binding on microarray – cell lysate, small-molecule microarray, lysate, 635/667 nm, primary screen (AID 1149); details: COS7 hTOR1A-WT lysate, 635 nm fluorescence, higher = more signal
Sequence of Torsin-1A (Homo sapiens) (O14656 whole entry, looked up): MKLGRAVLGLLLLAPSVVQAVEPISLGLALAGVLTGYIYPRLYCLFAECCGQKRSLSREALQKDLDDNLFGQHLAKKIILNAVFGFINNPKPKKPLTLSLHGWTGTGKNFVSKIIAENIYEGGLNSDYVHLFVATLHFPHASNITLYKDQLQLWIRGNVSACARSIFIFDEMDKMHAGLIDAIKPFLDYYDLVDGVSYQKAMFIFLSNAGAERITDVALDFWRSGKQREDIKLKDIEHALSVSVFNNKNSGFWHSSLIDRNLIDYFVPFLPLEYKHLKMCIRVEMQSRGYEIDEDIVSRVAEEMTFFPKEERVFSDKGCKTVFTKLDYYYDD

Torsin-1A (Homo sapiens) [9] = biological target: Torsin-1A (Homo sapiens) (UniProt O14656); assay: torsin A mutant lysate binding on microarrays – cell lysate, small-molecule microarray, COS7 lysate, 635/667 nm fluorescence, primary screen (AID 1150); details: COS7 hTOR1A mutant lysate, 635 nm fluorescence, higher = more signal;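 note: score pools 667 nm emission and signal to noise measuring lysate protein binding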
[10] = test system: Sonic hedgehog protein (Shh); assay: Sonic hedgehog microarray binding compounds – biochemical, small-molecule microarray, 635/667 nm fluorescence, primary screen (AID 1151); details: 635 nm fluorescence, higher = more signal;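 note: Shh protein binding to compounds spotted on small-molecule microarray slides; score combines spot fluorescence intensity with signal-to-noise across triplicate slides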
[11] = optical density shifts of acrAB sulA E. coli – strain DRC41, OD650, 48 h, E. coli filamentation inducer project, primary screen (AID 1152); details: higher = more signal, called active from +8 up or from −8 down;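 note: E. coli MC1000 strain DRC41 lacking acrAB efflux pump and sulA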
[12] = probe aLefty1 binding on compound microarray – biochemical, small-molecule microarray, 635/667 nm fluorescence, primary screen (AID 1153); details: higher = more signal;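 note: score merges spot fluorescence with signal-to-noise ratio from the scanned slide images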
[13] = plasmodial surface anion channel blockers, osmotic lysis – cell-based, P. falciparum Indochina, OD700, 1 h, primary screen (AID 1154); details: P. falciparum Indochina infected RBC osmotic lysis, higher = more signal, called active from +8 up or from −8 down
[14] = plasmodial surface anion channel blockers, osmotic lysis – cell-based, P. falciparum Indochina, OD700, 2 h, primary screen (AID 1155);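 note: lysis reports solute entry through the parasite surface anion channel PSAC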; details: P. falciparum Indochina infected erythrocytes, higher = more signal, called active from +8 up or from −8 down
[15] = changes in parasitized red cell lysis, either direction – P. falciparum Indochina, OD700, 3 h, PSAC antagonist project, primary screen (AID 1156); details: P. falciparum-infected erythrocytes, osmotic lysis, higher = more signal, called active from +8 up or from −8 down
[16] = plasmodial surface anion channel blockers, osmotic lysis – cell-based, P. falciparum Indochina, OD700, 18 h, primary screen (AID 1157); details: P. falciparum Indochina infected erythrocytes, osmotic lysis OD700, 18 h; higher = more signal, called active from +8 up or from −8 down
[17] = S6 kinase pathway phospho-S6 level changes – cell-based, A549, cytoblot, luminescence, serum-stimulated, primary screen (AID 1158); details: 5 h, higher = more signal;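 note: serum-stimulated A549 lung adenocarcinoma cells; signal is phosphorylated S6 detected by cytoblot immunostaining with HRP secondary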
[18] = biological target: NADPH oxidase 2 (Homo sapiens) (UniProt P04839); assay: compounds shifting NOX2 Amplex Red fluorescence – cell-based, HEK293-NOX2, PMA-stimulated, NOX inhibitor project, primary screen (AID 1159); details: 45 min, higher = more signal, called active from +8 up or from −8 down; note: test concentration not given here
Sequence of NADPH oxidase 2 (Homo sapiens) (P04839 whole entry, looked up): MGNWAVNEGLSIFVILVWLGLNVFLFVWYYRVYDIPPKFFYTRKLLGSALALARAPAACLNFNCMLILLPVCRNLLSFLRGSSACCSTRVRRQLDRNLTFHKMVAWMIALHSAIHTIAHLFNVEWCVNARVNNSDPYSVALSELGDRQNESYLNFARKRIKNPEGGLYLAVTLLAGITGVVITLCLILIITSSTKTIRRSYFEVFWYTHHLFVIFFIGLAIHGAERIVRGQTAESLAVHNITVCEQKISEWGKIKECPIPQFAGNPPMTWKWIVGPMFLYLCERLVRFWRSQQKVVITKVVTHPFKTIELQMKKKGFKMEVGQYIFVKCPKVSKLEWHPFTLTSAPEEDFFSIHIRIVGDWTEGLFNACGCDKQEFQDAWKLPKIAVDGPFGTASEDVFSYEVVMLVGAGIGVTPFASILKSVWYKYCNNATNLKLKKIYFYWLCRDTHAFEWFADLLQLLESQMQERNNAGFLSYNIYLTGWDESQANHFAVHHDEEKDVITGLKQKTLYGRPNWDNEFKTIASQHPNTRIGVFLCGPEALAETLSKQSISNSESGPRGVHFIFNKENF

[19] = biological target: NADPH oxidase 4 (Homo sapiens) (UniProt Q9NPH5); assay: compounds shifting NOX4 Amplex Red fluorescence – cell-based, HEK293-NOX4, tetracycline-induced, NOX inhibitor project, primary screen (AID 1160); details: HEK293-NOX4, Amplex Red H2O2 fluorescence, 45 min; higher = more signal, called active from +8 up or from −8 down
Sequence of NADPH oxidase 4 (Homo sapiens) (Q9NPH5 whole entry, looked up): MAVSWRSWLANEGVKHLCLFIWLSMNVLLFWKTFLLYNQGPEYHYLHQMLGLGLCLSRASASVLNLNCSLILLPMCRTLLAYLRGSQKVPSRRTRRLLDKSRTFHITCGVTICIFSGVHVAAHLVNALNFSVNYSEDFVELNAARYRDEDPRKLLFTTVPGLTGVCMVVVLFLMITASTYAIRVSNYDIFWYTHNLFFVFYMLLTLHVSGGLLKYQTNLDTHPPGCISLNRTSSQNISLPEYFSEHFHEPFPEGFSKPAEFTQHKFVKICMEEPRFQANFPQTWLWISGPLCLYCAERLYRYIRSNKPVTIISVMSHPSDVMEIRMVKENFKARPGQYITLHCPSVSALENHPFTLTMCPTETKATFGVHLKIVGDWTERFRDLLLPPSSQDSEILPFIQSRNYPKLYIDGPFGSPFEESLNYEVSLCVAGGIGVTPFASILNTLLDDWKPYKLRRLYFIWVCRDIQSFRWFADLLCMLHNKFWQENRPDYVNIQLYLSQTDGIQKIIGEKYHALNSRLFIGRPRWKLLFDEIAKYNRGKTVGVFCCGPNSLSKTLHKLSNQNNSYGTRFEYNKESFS

[20] = biological target: NADPH oxidase 5 (Homo sapiens) (UniProt Q96PH1); assay: compounds shifting NOX5 Amplex Red fluorescence – cell-based, HEK293-NOX5, NOX inhibitor project, primary screen (AID 1161); details: HEK293-NOX5, ionomycin, 45 min, higher = more signal
Sequence of NADPH oxidase 5 (Homo sapiens) (Q96PH1 whole entry, looked up): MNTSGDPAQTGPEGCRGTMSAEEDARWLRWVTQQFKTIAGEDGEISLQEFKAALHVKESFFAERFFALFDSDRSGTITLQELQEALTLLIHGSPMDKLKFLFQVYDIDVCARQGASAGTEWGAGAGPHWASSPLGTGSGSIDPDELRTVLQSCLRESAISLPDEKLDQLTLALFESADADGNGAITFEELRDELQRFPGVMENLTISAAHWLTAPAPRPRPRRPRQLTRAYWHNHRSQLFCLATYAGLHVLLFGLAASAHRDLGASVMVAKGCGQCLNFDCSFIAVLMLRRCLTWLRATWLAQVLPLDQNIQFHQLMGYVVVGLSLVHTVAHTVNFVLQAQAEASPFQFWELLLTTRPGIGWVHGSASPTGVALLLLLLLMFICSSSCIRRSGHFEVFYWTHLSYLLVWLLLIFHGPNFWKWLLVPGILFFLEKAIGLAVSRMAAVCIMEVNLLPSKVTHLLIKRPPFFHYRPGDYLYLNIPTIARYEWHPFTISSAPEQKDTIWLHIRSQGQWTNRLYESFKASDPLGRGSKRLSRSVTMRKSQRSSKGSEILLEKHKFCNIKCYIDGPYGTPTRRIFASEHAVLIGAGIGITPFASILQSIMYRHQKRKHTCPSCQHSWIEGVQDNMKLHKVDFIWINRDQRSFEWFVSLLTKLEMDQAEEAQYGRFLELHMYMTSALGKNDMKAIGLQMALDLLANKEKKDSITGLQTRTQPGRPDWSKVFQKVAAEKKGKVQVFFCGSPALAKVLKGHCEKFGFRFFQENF

Compound	composite z-score [1]	z-score [2]	z-score [3]	z-score [4]	z-score [5]	composite z-score [6]	composite z-score [7]	composite z-score (Torsin-1A (Homo sapiens) [8])	composite z-score (Torsin-1A (Homo sapiens) [9])	composite z-score [10]	z-score [11]	composite z-score [12]	z-score [13]	z-score [14]	z-score [15]	z-score [16]	z-score [17]	z-score [18]	z-score [19]	z-score [20]
CCOC(=O)C[C@H]1[C@H](OC(=O)c2cc3ccccc3oc2=O)[C@@H](NC(=O)Cc2ccc(OC)cc2)c2cc(OCCCO)ccc2N1C(=O)c1ccc2ccccc2n1	0.34	0.0642 (inactive)	0.177 (inactive)	11.5 (active)	-0.906 (inactive)	0.14	0.0275	0.0518	0.161	0.479	0.96 (inactive)	-0.0046	9.52 (active)	0.85 (inactive)	0.785 (inactive)	0.305 (inactive)	0.336	1.71 (inactive)	1.34 (inactive)	1.53
[N-]=[N+]=Nc1ccccc1[C@H]1OC(c2ccc(OCCCO)cc2)=N[C@@]1(CCS(=O)(=O)c1ccccc1)C(=O)NCCN1CCOCC1	1.11	-1.14 (inactive)	1.38 (inactive)	-0.45 (inactive)	-0.5 (inactive)	0.866	0.283	0.484	1.47	0.273	-0.0631 (inactive)	0.458	28.9 (active)	25.6 (active)	0.931 (inactive)	1.8 (inactive)	0.468	-2.18 (inactive)	-0.233 (inactive)	-1.47
O=C1O[C@H](c2ccccc2)[C@H](c2ccccc2)N2[C@H]1[C@@H](C(=O)NC[C@H](O)c1ccccc1)[C@]1(C(=O)Nc3ccc(C#CCCO)cc31)[C@H]2c1ccc(OCCO)cc1	0.518	-0.821 (inactive)	-0.626 (inactive)	0.299 (inactive)	0.0413 (inactive)	0.0889	0.0464	0.13	0.38	1.76	0.0129 (inactive)	0.138	3.5 (inactive)	1.19 (inactive)	0.123 (inactive)	0.663 (inactive)	-0.268	1.16 (inactive)	0.861 (inactive)	0.275
COCCOC(=O)N1C(=O)[C@@]2(c3cc(C#CCCO)ccc31)[C@H](c1ccccc1OCCO)N1[C@H](c3ccccc3)[C@H](c3ccccc3)OC(=O)[C@H]1[C@@H]2C(=O)Nc1nc2ccccc2s1	0.138	-0.99 (inactive)	0.564 (inactive)	-0.467 (inactive)	0.428 (inactive)	0.284	0.107	0.691	0.568	1.66	-0.395 (inactive)	0.241	13.1 (active)	3.36 (inactive)	0.621 (inactive)	1.66 (inactive)	-0.202	1.18 (inactive)	0.781 (inactive)	1.53
C[C@@H]1NC(=O)[C@@]23C(=O)N[C@@H](Cc4ccccc4)C2[C@H](C)[C@@]2(C)O[C@H]2C3/C=C/C/C=C\CNC(=O)[C@@H]2CCCN2C1=O (stereo not given in full)	-0.0872	-0.0642 (inactive)	-0.426 (inactive)	-0.687 (inactive)	-0.226 (inactive)	-0.591	-0.159	0.271	-0.127	0.44	-0.906 (inactive)	-0.147	0.518 (inactive)	-0.0429 (inactive)	-1.12 (inactive)	-0.161 (inactive)	0.0613	-0.0487 (inactive)	0.581 (inactive)	-2.64
[N-]=[N+]=NCc1ccccc1[C@@H]1OC(c2ccc(OCCCO)cc2)=N[C@]1(CCS(=O)(=O)c1ccccc1)C(=O)NCC(O)CO (stereo not given in full)	0.541	-0.866 (inactive)	-0.701 (inactive)	1.71 (inactive)	-1.17 (inactive)	0.962	0.0073	1.05	1.36	0.0169	0.766 (inactive)	0.546	24.8 (active)	8.05 (active)	0.619 (inactive)	0.158 (inactive)	2.02	0.861 (inactive)	1.78 (inactive)	2.57
CCCCC(O)C1C=CC2C(=O)N(c3ccccc3)C(=O)C2N1Nc1ccc(C(C)C)cc1 (stereo not given)	0.261	-0.714 (inactive)	-0.905 (inactive)	1.38 (inactive)	0.232 (inactive)	0.486	0.341	-0.149	0.214	-0.207	-0.759 (inactive)	0.484	2.81 (inactive)	1.44 (inactive)	0.39 (inactive)	1.39 (inactive)	-0.843	-1.5 (inactive)	-3.21 (inactive)	-1.92
COCCCNC(=O)[C@@]1(Cc2ccccc2N=[N+]=[N-])COC(c2ccc(OCCCO)cc2)=N1	0.926	-1.63 (inactive)	0.53 (inactive)	-0.641 (inactive)	-0.849 (inactive)	1.63	0.0184	0.308	0.614	-0.676	1.21 (inactive)	0.35	27.4 (active)	16.4 (active)	2.03 (inactive)	2.36 (inactive)	-0.44	-1.62 (inactive)	0.528 (inactive)	-0.146

From PubChem BioAssay
